Data published in PubChem BioAssay AID1159580 (chemical genetic matrix, 2015).
Hit rate of the full screen: of about 5,500 compounds, about 2,000 (36%) were called active. Not shown: some 18% with an inconclusive outcome. No stated cut-off is given here; in the data, active means normalized growth mostly below about 0.91 (no sharp cut-off); inconclusive means no clear call, values can overlap the other calls; inactive means mostly above about 0.92. This is one part of the list.

Assay: chemical genetic growth profiling, strain panel (AID 1159580);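 further: tested at 20 µM; growth read once vehicle control cultures reached saturation at 30 °C; 1 = growth at the plate median or of vehicle wells; lower values mean less growth of the strain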
Conditions: growth OD

Measured: normalized growth

CC(C)C1CCC(C(=O)N[C@@H](Cc2ccccc2)C(=O)O)CC1 (some centres not stated)
inactive: S. cerevisiae deletion strains, locus YJR075W, strain HOC1, hits give low values 0.992 | S. cerevisiae deletion strains, locus YKL009W, strain mrt4, hits give low values 0.963 | S. cerevisiae deletion strains, locus YKL068W, hits give low values 1 | S. cerevisiae deletion strains, locus YKL085W, strain MDH1 (second series), hits give low values 1 | S. cerevisiae deletion strains, locus YKL085W, strain MDH1, hits give low values 1 | S. cerevisiae deletion strains, locus YKL160W, strain elf1, hits give low values 0.971 | S. cerevisiae deletion strains, locus YKL190W, strain CNB1, hits give low values 0.976 | S. cerevisiae deletion strains, locus YKR001C, strain vps1, hits give low values 1.04 | S. cerevisiae deletion strains, locus YKR026C, strain gcn3, hits give low values 0.974 | S. cerevisiae deletion strains, locus YKR091W, strain srl3, hits give low values 0.978 | S. cerevisiae deletion strains, locus YLL001W, strain dnm1, hits give low values 0.957 | S. cerevisiae deletion strains, locus YLL026W, hits give low values 0.981 | S. cerevisiae deletion strains, locus YLL041C, strain sdh2, hits give low values 0.961 | S. cerevisiae deletion strains, locus YLR027C, strain aat2, hits give low values 0.985 | S. cerevisiae deletion strains, locus YLR039C, strain RIC1, hits give low values 0.969 | S. cerevisiae deletion strains, locus YLR058C, strain SHM2, hits give low values 1 | S. cerevisiae deletion strains, locus YLR102C, strain apc9, hits give low values 0.999 | S. cerevisiae deletion strains, locus YLR113W, strain HOG1, hits give low values 1.02 | S. cerevisiae deletion strains, locus YLR221C, strain rsa3, hits give low values 0.987 | S. cerevisiae deletion strains, locus YLR258W, strain gsy2, hits give low values 0.987 | S. cerevisiae deletion strains, locus YLR262C, strain YPT6 (second series), hits give low values 0.955 | S. cerevisiae deletion strains, locus YLR262C, strain YPT6, hits give low values 0.964 | S. cerevisiae deletion strains, locus YLR268W, strain sec22, hits give low values 1.01 | S. cerevisiae deletion strains, locus YLR320W, strain mms22, hits give low values 0.979 | S. cerevisiae deletion strains, locus YLR330W, strain CHS5, hits give low values 1 | S. cerevisiae deletion strains, locus YLR342W, strain FKS1 (second series), hits give low values 0.965 | S. cerevisiae deletion strains, locus YLR342W, strain FKS1, hits give low values 0.979 | S. cerevisiae deletion strains, locus YLR357W, strain rsc2, hits give low values 0.971 | S. cerevisiae deletion strains, locus YLR370C, strain arc18, hits give low values 0.959 | S. cerevisiae deletion strains, locus YLR371W, strain rom2, hits give low values 1.01 | S. cerevisiae deletion strains, locus YLR384C, strain iki3, hits give low values 0.965 | S. cerevisiae deletion strains, locus YLR418C, strain cdc73, hits give low values 1.05 | S. cerevisiae deletion strains, locus YML016C, strain PPZ1, hits give low values 1 | S. cerevisiae deletion strains, locus YML032C, strain rad52, hits give low values 1.02 | S. cerevisiae deletion strains, locus YML120C, strain ndi1, hits give low values 0.97 | S. cerevisiae deletion strains, locus YML124C, strain tub3, hits give low values 1.02 | S. cerevisiae deletion strains, locus YMR058W, strain fet3, hits give low values 0.98 | S. cerevisiae deletion strains, locus YMR078C, strain ctf18, hits give low values 1.02 | S. cerevisiae deletion strains, locus YMR125W, strain sto1, hits give low values 0.966 | S. cerevisiae deletion strains, locus YMR129W, hits give low values 0.977 | S. cerevisiae deletion strains, locus YMR205C, strain PFK2, hits give low values 0.967 | S. cerevisiae deletion strains, locus YMR223W, strain ubp8, hits give low values 1.02 | S. cerevisiae deletion strains, locus YMR231W, strain pep5, hits give low values 0.971 | S. cerevisiae deletion strains, locus YMR263W, strain SAP30, hits give low values 0.974 | S. cerevisiae deletion strains, locus YMR307W, strain GAS1, hits give low values 0.998 | S. cerevisiae deletion strains, locus YNL067W, strain RPL9B, hits give low values 0.999 | S. cerevisiae deletion strains, locus YNL071W, strain lat1, hits give low values 0.979 | S. cerevisiae deletion strains, locus YNL128W, strain TEP1, hits give low values 0.971 | S. cerevisiae deletion strains, locus YNL153C, strain GIM3, hits give low values 1 | S. cerevisiae deletion strains, locus YNL183C, strain NPR1, hits give low values 0.955 | S. cerevisiae deletion strains, locus YNL209W, strain ssb2, hits give low values 0.963 | S. cerevisiae deletion strains, locus YNL233W, strain BNI4, hits give low values 1.01 | S. cerevisiae deletion strains, locus YNL248C, strain rpa49, hits give low values 0.976 | S. cerevisiae deletion strains, locus YNL250W, strain rad50, hits give low values 1.01 | S. cerevisiae deletion strains, locus YNL271C, strain bni1, hits give low values 1.01 | S. cerevisiae deletion strains, locus YNL298W, strain CLA4, hits give low values 1.01 | S. cerevisiae deletion strains, locus YNL307C, strain MCK1, hits give low values 1.03 | S. cerevisiae deletion strains, locus YNL322C, strain KRE1 (second series), hits give low values 0.992 | S. cerevisiae deletion strains, locus YNL322C, strain KRE1, hits give low values 0.998 | S. cerevisiae deletion strains, locus YNR049C, strain mso1, hits give low values 0.975 | S. cerevisiae deletion strains, locus YNR052C, strain pop2, hits give low values 1.01 | S. cerevisiae deletion strains, locus YOL006C, strain TOP1, hits give low values 1.03 | S. cerevisiae deletion strains, locus YOL012C, strain htz1 1.07 | S. cerevisiae deletion strains, locus YOL147C, strain pex11, hits give low values 1.02 | S. cerevisiae deletion strains, locus YOR001W, strain rrp6, hits give low values 0.967 | S. cerevisiae deletion strains, locus YOR061W, strain CKA2, hits give low values 1 | S. cerevisiae deletion strains, locus YOR069W, strain VPS5, hits give low values 0.994 | S. cerevisiae deletion strains, locus YOR070C, strain gyp1, hits give low values 0.974 | S. cerevisiae deletion strains, locus YOR080W, strain dia2, hits give low values 0.977 | S. cerevisiae deletion strains, locus YOR083W, strain WHI5, hits give low values 0.984 | S. cerevisiae deletion strains, locus YOR106W, strain vam3, hits give low values 0.981 | S. cerevisiae deletion strains, locus YOR136W, strain idh2, hits give low values 1.02 | S. cerevisiae deletion strains, locus YOR144C, strain elg1, hits give low values 1.01 | S. cerevisiae deletion strains, locus YOR184W, strain ser1, hits give low values 1 | S. cerevisiae deletion strains, locus YOR231W, strain MKK1, hits give low values 0.966 | S. cerevisiae deletion strains, locus YOR265W, strain rbl2, hits give low values 0.975 | S. cerevisiae deletion strains, locus YOR270C, strain vph1, hits give low values 0.949 | S. cerevisiae deletion strains, locus YOR290C, strain snf2, hits give low values 0.962 | S. cerevisiae deletion strains, locus YOR316C, strain cot1, hits give low values 1 | S. cerevisiae deletion strains, locus YPL051W, strain arl3, hits give low values 0.976 | S. cerevisiae deletion strains, locus YPL055C, strain LGE1, hits give low values 0.996 | S. cerevisiae deletion strains, locus YPL078C, strain atp4, hits give low values 0.974 | S. cerevisiae deletion strains, locus YPL106C, strain sse1, hits give low values 0.96 | S. cerevisiae deletion strains, locus YPL240C, strain hsp82, hits give low values 0.981 | S. cerevisiae deletion strains, locus YPL241C, strain CIN2, hits give low values 0.983 | S. cerevisiae deletion strains, locus YPL256C, strain CLN2, hits give low values 0.982 | S. cerevisiae deletion strains, locus YPR119W, strain clb2, hits give low values 1.01 | S. cerevisiae deletion strains, locus YPR141C, strain kar3, hits give low values 1.02 | S. cerevisiae deletion strains, locus YPR163C, strain tif3, hits give low values 1.02 | S. cerevisiae deletion strains, locus YPR167C, strain met16, hits give low values 1.01 | S. cerevisiae deletion strains, strain wtn01, hits give low values 1 | S. cerevisiae strains, strain wild type, hits give low values 0.986
